Sampled rows, rich in hits. Any-hit rate of the full collection: about 2.8%.
CF NFkB block: blocks PAF-induced NF-kB reporter in cystic fibrosis cells | AID 588850 | 0.86% of 360,000 active | KKLEB NF-kB-GFP reporter, GFP fluorescence overnight | inhibition, % at 5 µM;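 active means at least 50% inhibition at 5 µM, scaled per plate between neutral and stimulator controls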;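 further: PAF is a Pseudomonas aeruginosa culture filtrate used as stimulus; plate controls were PAF-stimulated DMSO wells for no effect and unstimulated DMSO wells for full effect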
Peg3 prom inh: inhibitors of Peg3 promoter; HeLa PEG-Prom luciferase reporter, luminescence, overnight; inhibition, % at 20 µM; 1.7% of 360,000 active; AID 588405;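 active means inhibition of at least 50% at 20 µM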
HIF-2a block: blocks HIF-2a reporter activity; 786-0 RCC cells HIF-2a reporter, luciferase luminescence, overnight; inhibition, % at 18.8 µM; 0.72% of 360,000 active;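 active means inhibition of the luminescence signal of 40% or more relative to plate controls, in a single-dose primary screen at 18.75 µM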
KKLEB cytotox: CF airway cell cytotoxicity counter-screen. activity change (cytotoxicity), % at 5 µM. KKLEB CF airway cells viability, ATPlite luminescence, overnight; stronger effect = lower value; cells stimulated with P. aeruginosa culture filtrate. 0.36% of 360,000 active;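 active means corrected activity change at or below -50% at 5 µM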
MITF TRPM1 inh: MITF TRPM1 promoter inhibition in SK-MEL-5 cells | SK-MEL-5 TRPM1 promoter luciferase, 24 h | AID 488899 | inhibition, % at 12.5 µM | 0.83% of 330,000 active;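 active means mean inhibition across replicates of 60% or more, whatever share of single replicates reaches that level; inconclusive means some that reach 60%, reason not given; inactive means mean inhibition across replicates below 60%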
Shn3 inh set2: Schnurri-3 reporter inhibition in Clone20 osteoblasts. Clone20 osteoblast Shn3 3'UTR firefly luciferase, 24 h. inhibition, % at 12.5 µM. 0.52% of 360,000 active;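 active means mean inhibition of at least 75% with every replicate also reaching 75%; inconclusive means mean inhibition at least 75% but some replicate below; inactive means mean inhibition below 75%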;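 further: 0% = median of neutral control wells and 100% = pilot-screen positive control compound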
Starred values were filed as active, the others as inactive; ? = inconclusive; . = not tested or not shown.

SMILES	CF NFkB block	Peg3 prom inh	HIF-2a block	KKLEB cytotox	MITF TRPM1 inh	Shn3 inh set2
O=C(CCCn1c(=S)[nH]c2ccccc2c1=O)N1CCN(c2cccc(Cl)c2)CC1	8	19	11	-28	3	-4
O=C(NC1CCCC1)C(=O)N(c1ccccc1F)C(C(=O)NCC1CCCO1)c1cccs1 (configuration not stated)	1	12	15	5	-6	18
COCc1ccc(C(=O)NC2CCCN(Cc3ccccc3F)C2)o1 (configuration not stated)	3	13	-1	-9	-11	-1
O=C(NC(c1ccc(Cl)cc1)c1cc(Cl)c2cccnc2c1O)c1cccnc1 (configuration not stated)	-12	66*	20	-4	41	81
COc1ccc(NC(=S)N(CCCN2CCCC2)Cc2cccn2Cc2ccc(Cl)cc2)cc1Cl	26	103*	-13	-12	7	1
O=S(=O)(c1ccccc1)c1nnn2c1nc(NC1CCN(Cc3ccccc3)CC1)c1cc(Cl)ccc12	-12	55*	15	-7	25	11
S=c1[nH]c2cc(-c3ccccc3)ccc2o1	7	-28	-162	-3	-12	-21
Cc1ccc2nc(-c3cccc(Br)c3)c(Cc3cccc(Cl)c3)n2c1	-8	-227	-217	-2	.	-66
Cc1ccc(S(=O)(=O)Nc2c(O)ccc3ccccc23)cc1	-20	-13	-74	10	.	-46
Cc1cc(-c2n[nH]c(=S)n2/N=C/c2c[nH]c3ccccc23)n[nH]1	19	0	6	-6	15	4
CCOC(=O)c1cnc(-n2nc(C)cc2C)nc1Nc1ccc(O)cc1	-9	24	14	17	71*	75
Cc1nc2ccccn2c1C(=O)N=Nc1c(O)n(CCC(C)C)c2ccccc12	13	107*	-2	-20	57	86*
O=C(CC(C(=O)c1ccccc1)c1ccccc1)c1ccccc1 (configuration not stated)	16	13	-37	2	1	9
CC(C)C(=O)N1CCCC1(C)C(=O)Nc1ccc(F)cc1 (configuration not stated)	16	-2	11	1	.	27
CC[C@]12c3[nH]c4ccc(OC)cc4c3CCN1C(=O)C(CC(=O)NC/C=C(\C)CCC=C(C)C)C[C@@H]2C(=O)N1CCN(C(=O)C2CC2)CC1 (some centres not stated)	14	9	4	3	-2	20
CCOc1ccc(C(=O)C(CN2CCOCC2)c2ccccc2)cc1 (configuration not stated)	26	82*	31	-47	50	-2
O=C(CCl)Nc1ccc(N=Nc2ccccc2)cc1	-52	107*	-122	-14	4	-9
CC(=O)c1cccc(NC(=O)CSc2ncc(C(=O)Nc3ccccc3)c(=O)n2C)c1	15	110*	10	-1	64*	-12
C=CCn1c(SCC(=O)Nc2cccc(S(=O)(=O)N(C)c3ccccc3)c2)nnc1C1CC1	-2	6	25	1	-3	32
CC(C)c1cccc(-c2ccc3c(c2)S(=O)(=O)c2cccc(C(=O)NCc4ccccc4Cl)c2C3=O)c1	41	51*	0	-38	82*	37
CN(C)S(=O)(=O)c1ccc(C(=O)Nc2nnc(SCC(=O)NCC3CCCO3)s2)cc1 (configuration not stated)	-21	-3	-24	5	-4	7
COc1ccc(-c2nn(-c3ccccc3)cc2CNC[C@H]2O[C@@H](n3cnc4c(N)ncnc43)[C@H](O)[C@@H]2O)cc1	2	-11	-2	-10	0	-6
O=c1cc(CSc2ccc(Cl)cc2)nc(-c2ccccn2)[nH]1	4	91*	-8	10	67*	63
Cc1ccc(/C=C2\SC(=S)N(CCCC(=O)Nc3nccs3)C2=O)cc1	3	-15	48*	-4	3	15
O=C(Nc1nc(-c2ccccn2)cs1)C1COc2ccccc2O1 (configuration not stated)	19	46	-37	-13	17	90*
SMILES	CF NFkB block	Peg3 prom inh	HIF-2a block	KKLEB cytotox	MITF TRPM1 inh	Shn3 inh set2
Cc1ccc(C(=O)Nc2cccc(C(F)(F)F)c2)cc1NC(=O)c1nccn1C	19	4	-9	3	.	-6
O=C1ON=C(c2ccccc2)/C1=C/c1ccc(-c2ccccc2[N+](=O)[O-])o1	40	103*	98*	-18	67*	?
CCN1CCN(c2c(Cl)cccc2NC(=O)c2ccc([N+](=O)[O-])o2)CC1	50	52*	-2	-12	102*	13
Cc1ccc(N/C=C/C(=O)c2cccs2)cc1	-30	15	-35	-54*	31	10
COc1ccc2[nH]c(=O)cc(C(=O)O)c2c1	5	-13	16	3	7	0
O=c1c2ccccc2c(C=Nc2ccccc2O)c(O)n1-c1nccs1	-52	-11	-17	12	1	87*
COCCN1C(=O)N(c2cccc(C)c2)C(=O)C1CC(=O)Nc1cc(OC)cc(OC)c1 (configuration not stated)	-9	12	13	-5	4	-20
Nc1sc(-c2ccccc2)cc1C(=O)NCCc1c[nH]c2ccccc12	.	.	2	.	.	.
O=C(CN1C(=O)/C(=C/c2ccccc2)SC1=S)N1CCN(CCc2ccccn2)CC1	8	74*	30	0	10	-36
CNc1ccc(Br)cc(C(=O)/C=C/c2ccc(Cl)cc2Cl)c1=O	10	62*	-2	-3	31	-6
COc1ccc(NC(=O)/C(Cl)=C(/Cl)S(=O)Cc2ccc(Cl)cc2)cn1 (configuration not stated)	87*	104*	97*	-88*	94*	96*
COC(=O)c1cc(S(=O)(=O)Nc2c(C)cccc2C)cn1C	2	1	5	19	.	-33
COc1cccc(N(C(=O)c2ccco2)c2nc(-c3sc(NC(=O)c4ccco4)nc3C)cs2)c1	27	49	9	-36	73*	-9
COc1ccc(C(=O)COC(=O)CCCC(=O)NC2CCCCC2)cc1	-20	6	14	18	-2	4
COc1cccc(/C=C2\SC(=S)N(CCCC(=O)N3CCCCC3)C2=O)c1	16	53*	67*	-15	21	-16
O=C(Nc1ccncc1)c1ccc2c(c1)S(=O)(=O)c1ccccc1C2=O	5	19	-18	1	10	58
CC1C=CC=CC=CC=CC=CC=CC=CC(OC2OC(C)C(O)C(N)C2O)CC2OC(O)(CC(O)CC(O)C(O)CCC(O)CC(O)CC(=O)OC(C)C(C)C1O)CC(O)C2C(=O)O (configuration not stated)	55*	-20	-6	-9	41	21
O=C1NC(Cc2ccc(O)cc2)c2nc3cc(F)c(F)cc3c(=O)n2-c2cc3ccccc3cc21 (configuration not stated)	-6	47	-3	2	.	51
CC(C)(C)c1ccc(C(O)c2ncc(-c3cccc(F)c3)[nH]2)cc1 (configuration not stated)	-9	-11	-37	-3	.	-5
CC(/C=N/NC(=O)c1cc(-c2cccnc2)nc2c1c(C)nn2-c1ccccc1)=C\c1ccccc1	21	51*	15	-10	2	13

Screens (PubChem)
